Data: PubChem BioAssay AID925 (National Center for Advancing Translational Sciences (NCATS), 2007)
Where “and” joins values, the source holds several entries; their conditions need not be identical. Identical values can stand only once. In all, about 65,000 compounds went through this assay and about 40 (0.06%) were called active. The call rests on the fitted dose curve; in most records, active means well fitted activation curve with a large enough effect; inconclusive means small, poorly fitted or top-dose-only effect; inactive means flat fitted curve, though single readings scatter. The sample as a whole holds a higher share of actives than the screen did.

Test: qHTS Assay for Modulators of Hemoglobin Beta Chain Splicing; further: 0% is about no effect
Settings: HBB splicing reporter cell assay, EGFP reporter with mutant IVS2-654 intron; Potency: activation; series mostly up to 46.1 µM
Text: NIH Chemical Genomics Center [NCGC]
NIH Molecular Libraries Screening Centers Network [MLSCN]
PI Name: Dr. Ryszard Kole
Modulation of Alternative Splicing as Therapy
Abnormal splicing is associated with a number of diseases, including cancer and genetic diseases such as cystic fibrosis, muscular dystrophy and beta-thalassemia. Alteration of disease associated splicing patterns provides a promising target for treatment. […] Mutations in the second intron of the beta-globin gene at positions are clinically relevant and cause mis-splicing which results in an out of frame gene product.
EGFP-654 and 705 HeLa Cells as screen system.
HeLa cell lines were stably transfected with a construct in which the EGFP (enhanced green fluorescent protein) cDNA was interrupted by the second intron of the beta-globin gene (IVS2-654). The ISV2 intron contains mutations which cause mis-splicing of EGFP and premature termination of EGFP which results in a nonfluorescent protein product. […] Expression of the transgene was driven by the CMV promoter. We concluded that a low molecular weight compound, which restored correct splicing of intron 2 would also generate functional EGFP protein, resulting in a fluorescent signal. Thus, the HeLa cells that express the EGFP-654 construct can be used for high throughput screening of a chemical library.
NCGC Assay Protocol Summary:
High Throughput Screening. Freshly thawed HeLa EGFP-654 cells were seeded in 5 ul of optimem media (Invitrogen) containing 2 % fetal calf serum (Hyclone) and 1x penicillin/streptomycin (Invitrogen) at a concentration of 500 cells per well in 1536-well plates. Cells were incubated overnight at 37C in 5% CO2. The next day, cells were treated with DMSO, 500 nM antisense ISV2 654 PNA control oligo, or library compound and allowed to grow at 37C in 5% CO2 for 2 days. The PNA oligo blocked the mutation site in the intron and allowed proper (wild type) splicing to occur, resulting in full length EGFP expression and also allowed for optimization of the assay parameters. Plates were read in the Acumen Explorer (TTP Labtech) using 488 nm laser excitation and 500-520 nm emission PMT filter in a 1 x […] capture mode. Fluorescnet Fluorescent objects ranging in size from […] were measured and the total peak GFP intensity for each well was used for data analysis.
Keywords: Thalassemia, beta-thalassemia, beta-globin, EGFP, ISV2 654, ISV2 705, SSO, PNA, antisense, splicing, MLSMR, MLSCN, NIH Roadmap, qHTS, NCGC

activation, inactive:
O=C(O)CC(C(=O)O)C(CC(=O)O)C(=O)O (configuration not stated)
NC[C@@H]1O[C@H](O[C@@H]2[C@H](O[C@@H]3O[C@H](CO)[C@@H](COC[C@H]4O[C@@H](CN)[C@@H](O)[C@@H](O)[C@@H]4N)[C@@H]3O)[C@@H](O)[C@@H](N)C[C@H]2N)[C@@H](N)[C@H](O)[C@@H]1O
C[C@]1(O)CC[C@H]2[C@H]3CC=C4N5CCN=C5CC[C@@]4(C)[C@H]3CC[C@@]21C -0.0515% [at 9.22 µM, normalised to 500 nM splice-correcting PNA]
O=NO
CC(C)(C)NCC[C@@H](O)c1cc(C(F)(F)F)nc2c(C(F)(F)F)cccc12 0.766% [at 9.22 µM, normalised to 500 nM splice-correcting PNA]
COc1ncc2nc(-c3ccc(Cl)cc3)c(=O)n(-c3ccccc3)c2n1
COc1ccc(CNc2ncncc2-c2ccccc2OC)c(OC)c1
O=C(c1cccc(F)c1)N1CCC2(CCCN(Cc3ccncc3)C2)CC1
COC(=O)[C@@]1(C)C=C[C@@H](Cc2ccccc2)N1C(C)=O
COC(=O)[C@@]1(Cc2ccc(OC)cc2)[C@H]2c3cc(C(=O)N4CCCC4)n(Cc4ccc(OC(F)(F)F)cc4)c3C[C@H]2CN1C(=O)c1ccccc1
Cc1cccc(C(=O)O)c1
CCCCC(CC)CN (configuration not stated)
O=Cc1c(Cl)cccc1Cl
ClC(Cl)(Cl)C(N1CCN(c2ccccc2)CC1)N1CCN(c2ccccc2)CC1 3.1% [at 9.22 µM, normalised to 500 nM splice-correcting PNA]
Cc1cc(C)cc(N)c1
Cc1cc(Cl)ccc1OCC(=O)Oc1c(Cl)c(Cl)c(Cl)c(Cl)c1Cl 0.153% [at 9.22 µM, normalised to 500 nM splice-correcting PNA]
O=C(O)[C@@H](S)[C@H](S)C(=O)O -1.17% [at 9.22 µM, normalised to 500 nM splice-correcting PNA]
CN1CCc2[nH]nc(-c3n[nH]c4c3CN(C)CC4)c2C1 1.49% [at 9.22 µM, normalised to 500 nM splice-correcting PNA]
CC[C@@H]1Cc2cc(O)ccc2C2=C1c1ccc(O)cc1C[C@H]2CC
CC(C)(C)c1ccc(OC2C=CC(C#Cc3ccccc3)OC2CO)cc1 (configuration not stated) -0.074% [at 9.22 µM, normalised to 500 nM splice-correcting PNA]
C[C@H](CCC(=O)O)[C@H]1CC[C@@H]2[C@H]3CC[C@H]4C[C@H](O)CC[C@@]4(C)[C@@H]3CC[C@@]21C 1.15% [at 9.22 µM, normalised to 500 nM splice-correcting PNA]
COc1cccc(Cn2c(=O)c(CCc3ccccc3)nc3cnc(N(C)C)nc32)c1
COc1ccc(CNc2ncncc2-c2ccccc2C)c(OC)c1
CO[C@@H]1COC(=O)[C@H](Cc2ccccc2)NC(=O)C/C=C\[C@@H](C)[C@H](OC)COC(=O)[C@@H](C)NC(=O)C/C=C\[C@H]1C 1.42% [at 9.22 µM, normalised to 500 nM splice-correcting PNA] and 0.127% [at 9.22 µM, normalised to 500 nM splice-correcting PNA]
COC(=O)[C@@]1(Cc2ccccc2)[C@H]2c3cc(C(=O)N(C)C)n(CCSCCO)c3C[C@H]2CN1C(=O)c1ccccc1
c1ccc(CNc2ncncc2-c2cccnc2)cc1
CN(C)CCCn1c2ccccc2c2cnccc21 4.04% [at 9.22 µM, normalised to 500 nM splice-correcting PNA]
CCCCC/C=C/C=C/C=O
CCCCNc1nc(C)nc2c1nc(-c1ccccc1)n2CCCCN(CC)CC
c1ccc(CSCCc2ccncc2)cc1 2.45% [at 9.22 µM, normalised to 500 nM splice-correcting PNA]
CN(C)c1cc2c(Nc3ccc4c(cnn4Cc4ccccc4)c3)ncnc2cn1
C[C@]12C=CC(=O)C=C1CC[C@@H]1[C@@H]2C(=O)C[C@@]2(C)[C@H]1CC[C@]2(O)C(=O)CO
CN1C(=O)C[C@H](c2ccccc2)C1=O 0.654% [at 20.6 µM, normalised to 500 nM splice-correcting PNA]
COC(=O)[C@@H]1CC[C@H](C)[C@@H](c2ccc(C)cc2)N1C(=O)c1ccc(/C=N\OC[C@@H](O)COCc2ccco2)cc1 -0.0134% [at 9.22 µM, normalised to 500 nM splice-correcting PNA]
COC(=O)[C@@]1(Cc2ccccc2)[C@H]2c3cc(C(=O)N4CCCC4)n(Cc4ccc(C)o4)c3C[C@H]2CN1C(=O)c1ccccc1
COC(=O)NC(c1ccccc1)[C@]1(C(C)=O)CCCC1=O (some centres not stated) 0.441% [at 9.22 µM, normalised to 500 nM splice-correcting PNA]
C[C@@H]1O[C@@H](O[C@@H]2[C@@H](O)[C@H](OCCc3ccc(O)c(O)c3)O[C@H](CO[C@@H]3O[C@H](CO)[C@@H](O)[C@H](O)[C@H]3O)[C@H]2OC(=O)/C=C/c2ccc(O)c(O)c2)[C@H](O)[C@H](O)[C@H]1O
O=C(c1ccncc1)N1CCC2(CCCN(C(c3ccccc3)c3ccccc3)C2)CC1
NCC(=O)[C@@H](O)[C@H](O)[C@H](O)CO 0.718% [at 9.22 µM, normalised to 500 nM splice-correcting PNA]
Cc1c2c(nc3ccccc13)-c1cccc(=O)n1C2
O=C(O)c1ccc(C(=O)O)c2c(C(=O)O)ccc(C(=O)O)c12 -1.01% [at 9.22 µM, normalised to 500 nM splice-correcting PNA]
Cc1cccc(C(=O)O)c1[N+](=O)[O-]
COc1cccc([C@H]2Oc3ccc(OC)cc3/C(=N\OCC[C@@H]3C=C[C@H](OC(C)=O)[C@H](COC(C)=O)O3)[C@@H]2O)c1 -1.11% [at 9.22 µM, normalised to 500 nM splice-correcting PNA]
O=C(O)CCCCC(=O)O
COc1ccc(-c2nc3cnc(OC)nc3n(Cc3ccc(F)cc3)c2=O)cc1
COc1ccc(-n2c(=O)c(-c3cn(C)c4ccccc34)nc3cnc(OC)nc32)cc1
COC(=O)[C@@]1(Cc2ccc(OC)cc2)[C@H]2c3cc(C(=O)N4CCCC4)n(Cc4ccc(C(F)(F)F)nc4)c3C[C@H]2CN1C(=O)c1ccccc1
COC(=O)c1ccc(C(NC(=O)OCc2ccccc2)/C(C)=C/[C@@H](C)C(=O)NCc2cc(C)on2)cc1 (some centres not stated)
O=S(=O)(c1ccccc1)N1CCC2(CC1)CN(Cc1nccs1)C2
CN1CCN(c2ncncc2-c2ccc(C(=O)N(C)C)cc2)CC1
N#Cc1ccccc1-c1ccc2ncnc(NCc3cccnc3)c2c1
CCCC(C(=O)OCCN(CC)CC)(c1ccccc1)c1ccccc1
O=C(c1cnccn1)N1CCC[C@@]2(CCN(Cc3ccncc3)C2)C1
COc1cccc(-c2cc(NCCc3c[nH]c4ccc(OC)cc34)ncn2)c1
CO[C@H]1COC(=O)CCC[C@@H](C)[C@H](OC)COC(=O)[C@@H](C)NC(=O)C/C=C\[C@@H]1C 1.62% [at 9.22 µM, normalised to 500 nM splice-correcting PNA]
COCCNc1ncnc2ccc(-c3cccnc3)cc12
CCCn1c(-c2ccc(F)cc2)nc2c(NCC3CCCN3CC)nc(C)nc21 (configuration not stated)
COc1ccc(Br)c2c1C[C@H](C(=O)O)CC2 3.18% [at 9.22 µM, normalised to 500 nM splice-correcting PNA]
COC(=O)C1(Cc2ccccc2)C=C2C(=C(C)C(=O)C2C)CN1 (configuration not stated)
COc1ccc(/C=C/NC(=O)c2ccc(OC)cc2)cc1 0.0031% [at 9.22 µM, normalised to 500 nM splice-correcting PNA]
C[C@]1(C(=O)NCCc2c[nH]c3ccccc23)C=C[C@@H](Cc2ccccc2)N1C(=O)c1ccccc1
Cc1nc2cnc(N3CCNCC3)nc2n(Cc2ccc(F)cc2)c1=O
CC(C)C[C@@H](CC(=O)N[C@@H](CCC(=O)O)CC(=O)O)NC(=O)[C@@H]1CCCC[C@H]1NC(=O)C[C@@H](NC(=O)C[C@H](CO)NC(=O)[C@@H]1CCCC[C@H]1N)C(C)C
CC1=C(C(=O)OCc2ccccc2)C(c2ccc(C(F)(F)F)cc2)NC(=O)N1CCCCCC(=O)O (configuration not stated)
Nc1ccccc1N
CN(C)C(=O)/N=N\C(=O)N(C)C
N#Cc1cccc(-c2ccc3ncnc(NCc4cccs4)c3c2)c1
